Among the data in PubChem BioAssay (NCI) are growth inhibition values, retold here.

Structures are written as SMILES. About 79,000 compounds went through this panel and 15% of them were active in at least one assay; those are over-represented in the sample as a whole. Values without a mark were called inactive. Active and inactive are the calls of the source. Cut-off read from the data, not from the text of the source: active = growth inhibition above about 70%; inactive = the rest.

Assay [1] is described as follows: NCI Yeast Anticancer Drug Screen. Data for the rad50 strain (AID 155).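 Note: 0% = growth of vehicle-only cultures of the same strain.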 Particulars: S. cerevisiae rad50 strain growth inhibition; at 50.0 µM; active compounds read high. In a few lines: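 Readout: growth inhibition relative to vehicle-treated cultures. Compound exposure was carried out in a genetically defined yeast strain deficient in DNA damage repair.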
Assay [2] can be described thus: NCI Yeast Anticancer Drug Screen. Data for the mec2-1 strain (AID 157). The note with it: S. cerevisiae mec2-1 strain, at 50.0 µM, active compounds read high. In a few lines: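 mec2-1 yeast strain, carrying an alteration in DNA damage repair or cell cycle control, was exposed to compounds; growth inhibition was measured relative to vehicle-treated controls.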
The nature of assay [3]: NCI Yeast Anticancer Drug Screen. Data for the sgs1 mgt1 strain (AID 161).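 Note: 0% = growth of cultures given vehicle only.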 Particulars: S. cerevisiae sgs1 mgt1 strain, at 50.0 µM, active compounds read high. A digest of the protocol:
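Yeast cells carrying a defined DNA-repair defect were exposed to test compounds. Growth inhibition was measured relative to vehicle-treated controls.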

The nature of assay [4]: NCI Yeast Anticancer Drug Screen. Data for the cln2 rad14 strain (AID 165).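 Note: 0% = growth equal to vehicle treated cultures.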 The note with it: S. cerevisiae cln2 rad14 strain, at 50.0 µM, active compounds read high. In a few lines: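 Yeast carrying cln2 and rad14 alterations (cell cycle control and DNA damage repair) were exposed to compounds. Growth inhibition was measured against vehicle-treated controls.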
Assay [5] is described as follows: NCI Yeast Anticancer Drug Screen. Data for the bub3 strain (AID 167). Particulars: S. cerevisiae bub3 mutant strain, at 50.0 µM, active compounds read high. A digest of the protocol:
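Readout: yeast growth inhibition, expressed relative to vehicle-only wells. The test organism is a mutant strain from a panel with lesions in DNA repair or checkpoint genes.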

A short description of assay [6]: NCI Yeast Anticancer Drug Screen. Data for the mlh1 rad18 strain (AID 175). The note with it: S. cerevisiae mlh1 rad18 strain growth inhibition; at 50.0 µM; active compounds read high. A digest of the protocol: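 Growth inhibition of the yeast strain was measured after compound exposure and expressed relative to vehicle-treated controls. The strain carries defined defects in DNA damage repair.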

As to `CCN(CC)CCSCCSCCN(CC)CC`, the growth inhibition in assay [1] was -24.7%; in assay [2] it was -1.55%; in assay [3] it was -3.05%; in assay [4], -39%; in assay [5], 8.65%; in assay [6] it was -10.3%.
For `CC1(C)C(=O)CCC2(C)C(OC(=O)c3ccc(C(=O)O)cc3)CCCC12` (stereo not drawn), the growth inhibition in assay [1] was -2%; in assay [2] it was 37.5%; in assay [3] it was 30.1%; in assay [4], -15.4%; in assay [5] it was 20.2%; in assay [6], 18.4%.
As for `CCOC(=O)NC(N)=O`, the growth inhibition is 11.3% in assay [1]; -1.45% in assay [2]; 14.2% in assay [3]; -8.1% in assay [4]; 0.4% in assay [5]; 6.85% in assay [6].
`COC1=C(OC)C(=O)C(Sc2ccc3ccccc3c2)=C(Cl)C1=O`: the growth inhibition in assay [1] was 95.2% (active); in assay [2], 94.2% (active); in assay [3] it was 93.8% (active); in assay [4], 94.4% (active); in assay [5], 91.7% (active); in assay [6], 91.1% (active).
As to `CC(=O)NCC(=O)c1ccccc1`, the growth inhibition in assay [1] is 12.5%; in assay [2], -2.4%; in assay [3], 3.75%; in assay [4] it was -7.1%; in assay [5], -6.35%; in assay [6], 9.5%.
Turning to `NOCc1ccc(OCc2ccccc2)cc1`, the growth inhibition in assay [1] is 5.75%; in assay [2] it was 7.3%; in assay [3], -6.7%; in assay [4], -18.8%; in assay [5] it was -2.4%; in assay [6], -11.5%.
As for `O=S1C2CCC(Br)C1CCC2Br` (stereo not drawn), the growth inhibition was 7.95% in assay [1]; -6.15% in assay [2]; 23.1% in assay [3]; -5.35% in assay [4]; 5.5% in assay [5]; 12.4% in assay [6].
On to `CC(=O)/C(N=Nc1ccc(S(=O)(=O)c2ccc(N=N/C(C(C)=O)=C(/C)O)cc2)cc1)=C(\C)O`, for which the growth inhibition in assay [1] was -27.2%; in assay [2] it was -20.4%; in assay [3], -9.8%; in assay [4] it was 0.15%; in assay [5], -20.6%; in assay [6], -14.9%.
With `CC(C)(O)CC(O)(C(F)(F)F)C(F)(F)F`, the growth inhibition is 14.3% in assay [1]; -0.95% in assay [2]; -3.25% in assay [3]; -20.3% in assay [4]; 3.35% in assay [5]; 1.9% in assay [6].
With `CN(C)c1ccc(C(=N)c2ccc(N(C)C)cc2)cc1`, the growth inhibition in assay [1] is -3.85%; in assay [2], 4.9%; in assay [3], -6%; in assay [4], -35.5%; in assay [5], 5.45%; in assay [6], -0.15%.
For the molecule `ClC1CC2CCC1C2` (stereo not drawn), the growth inhibition is 26.9% in assay [1]; -20.8% in assay [2]; 8.45% in assay [3]; 7.75% in assay [4]; -8.3% in assay [5]; 9.1% in assay [6].
In the case of `CCOC(=O)[C@H]1Nc2ccc(C)cc2C2c3ccccc3CC21` (stereo partly drawn), the growth inhibition in assay [1] was -1.5%; in assay [2] it was -28.2%; in assay [3], 3.45%; in assay [4], -1.7%; in assay [5], -23.3%; in assay [6], -22.8%.
Consider `CN(C)CCC(CCN(C)C)=NO`, for which the growth inhibition in assay [1] was -37.2%; in assay [2] it was -49.1%; in assay [3], 3.4%; in assay [4], 15.5%; in assay [5], -31.4%; in assay [6], -12.1%.
On to `NCCSSC/C=C\CSSCCN`, for which the growth inhibition in assay [1] is 2.65%; in assay [2], 1.5%; in assay [3], -24.1%; in assay [4], 16.2%; in assay [5] it was -15.8%; in assay [6], -12.9%.
As to `O=C1CSc2ccnc(=O)n21`, the growth inhibition in assay [1] was -0.1%; in assay [2] it was -10%; in assay [3] it was 16.7%; in assay [4] it was 11.1%; in assay [5], -9.8%; in assay [6] it was -8.1%.
On to `COC(=O)/C(=N\O)C(C(=O)C=C(C)C)C(=O)C(=O)Nc1ccccc1C` (stereo not drawn), for which the growth inhibition in assay [1] is -5.8%; in assay [2], -21.6%; in assay [3] it was -8.35%; in assay [4], 7.4%; in assay [5], -14.1%; in assay [6], -18.1%.
Take `CC(C)OC(=O)c1ccc(=O)oc1`: the growth inhibition in assay [1] was 7.4%; in assay [2], -5.85%; in assay [3], -2.4%; in assay [4] it was -8.75%; in assay [5], -18.4%; in assay [6] it was -5.15%.
For `CC(=O)NCc1cc([N+](=O)[O-])ccc1O`, the growth inhibition was 11.6% in assay [1]; 2.55% in assay [2]; -0.8% in assay [3]; -6.2% in assay [4]; -3.55% in assay [5]; 5.05% in assay [6].
Turning to `CC(NN(C)C(=S)Nc1ccccc1)c1ccccn1` (stereo not drawn), the growth inhibition in assay [1] was -6.7%; in assay [2], -7.15%; in assay [3], -9.15%; in assay [4] it was -10.8%; in assay [5], -4.75%; in assay [6], -0.1%.
Turning to `C=C1C(=O)OC2C=C(C)C3C(OC(=O)c4ccccc4)CC(C)(O)C3CC12` (stereo not drawn), the growth inhibition was 1.4% in assay [1]; -41.4% in assay [2]; 3.05% in assay [3]; 16.6% in assay [4]; -2.75% in assay [5]; 0.45% in assay [6].
As to `C(CCN1CN(CCCCN2CCOCC2)CN(CCCCN2CCOCC2)C1)CN1CCOCC1`, the growth inhibition is 12.8% in assay [1]; 4.75% in assay [2]; 10.4% in assay [3]; -5.5% in assay [4]; -1.75% in assay [5]; 29.6% in assay [6].
As for `O=C(O)COc1ccccc1F`, the growth inhibition was -27.9% in assay [1]; 12.1% in assay [2]; -14.4% in assay [3]; -25.9% in assay [4]; 3% in assay [5]; -3.85% in assay [6].
On to `O=[N+]([O-])c1ccc(SC2OC(CO)C(O)C(O)C2O)c([N+](=O)[O-])c1` (stereo not drawn), for which the growth inhibition in assay [1] was 2.05%; in assay [2], 29.4%; in assay [3], 3.95%; in assay [4] it was -14.2%; in assay [5] it was -5.35%; in assay [6], 20.8%.
As for `Fc1ccccc1N=Cc1ccc(C=Nc2ccccc2F)cc1`, the growth inhibition is 3.85% in assay [1]; -11.2% in assay [2]; 23.9% in assay [3]; 21.3% in assay [4]; 45.6% in assay [5]; 26.4% in assay [6].
In the case of `CC1CCCNC1C` (stereo not drawn), the growth inhibition in assay [1] is -21%; in assay [2] it was -24.1%; in assay [3], -11.1%; in assay [4], -29%; in assay [5], -3.25%; in assay [6], 8.25%.
For `Brc1ccc(N=N/C(=N/Nc2ccccc2)c2ccc(/C=N/Nc3ccccc3)cc2)cc1`, the growth inhibition in assay [1] was 45.8%; in assay [2] it was 24.4%; in assay [3] it was 14.6%; in assay [4], 29.2%; in assay [5] it was 15%; in assay [6], 34.4%.
With `CCc1ccc2[nH]c(C(=O)O)cc2c1`, the growth inhibition in assay [1] is -15.4%; in assay [2], -18.4%; in assay [3] it was -1.75%; in assay [4] it was -11.8%; in assay [5] it was -21.6%; in assay [6], 4.45%.
In the case of `COc1ccc(-c2cc(C(O)C3CCCCN3)c3ccccc3n2)cc1` (stereo not drawn), the growth inhibition in assay [1] is 4.15%; in assay [2] it was -42%; in assay [3] it was -20.9%; in assay [4] it was 11.7%; in assay [5], -31.1%; in assay [6], -10.1%.
Consider `C/C(NN(C)C)=C(\C#N)C(=O)/C=C/c1cccs1`, for which the growth inhibition in assay [1] is 25.2%; in assay [2] it was 1.75%; in assay [3], 38.5%; in assay [4], 25.9%; in assay [5] it was 18.1%; in assay [6] it was 18.8%.
With `COc1ccc(Cc2c[nH]c3cc(OC)c(OC)cc23)cc1OC`, the growth inhibition in assay [1] was -22.8%; in assay [2], -9%; in assay [3] it was 18.9%; in assay [4], -57.8%; in assay [5] it was 10.1%; in assay [6], -1.4%.
With `CC(=O)Oc1c(Cl)c(Cl)c(C#N)c(Cl)c1C#N`, the growth inhibition in assay [1] was 30.4%; in assay [2] it was 1.7%; in assay [3], 26.2%; in assay [4] it was 10.8%; in assay [5], 8.8%; in assay [6], 26.1%.
For `NC(=O)N1CCCC1=O`, the growth inhibition in assay [1] was -18.4%; in assay [2], -18.9%; in assay [3] it was -20.8%; in assay [4], -8.5%; in assay [5], -11.3%; in assay [6] it was -20.9%.
Consider `C1=C[CH]([Sn]([CH]2C=Cc3ccccc32)([CH]2C=Cc3ccccc32)[CH]2C=Cc3ccccc32)c2ccccc21` (stereo not drawn), for which the growth inhibition in assay [1] was -14.2%; in assay [2], -6.75%; in assay [3], -1%; in assay [4] it was -6.4%; in assay [5] it was 1.2%; in assay [6] it was -1.7%.
On to `CCOC(=O)C1CCC(=O)C(CC)=C1C` (stereo not drawn), for which the growth inhibition was -6.8% in assay [1]; -40.3% in assay [2]; 8.5% in assay [3]; -1.85% in assay [4]; -6.5% in assay [5]; -6.5% in assay [6].
Turning to `O=C(c1ccccc1)N1CC2CCC1CN2C(=O)c1ccccc1`, the growth inhibition in assay [1] is 15.8%; in assay [2], 15.2%; in assay [3], 4%; in assay [4], 6.95%; in assay [5], 42.7%; in assay [6], -8.45%.
In the case of `O=C1Nc2ccccc2/C1=N/N=P(c1ccccc1)(c1ccccc1)c1ccccc1`, the growth inhibition is -10.2% in assay [1]; 0.35% in assay [2]; 10.1% in assay [3]; 2.4% in assay [4]; -5.8% in assay [5]; -5.15% in assay [6].
Turning to `CC1OC(OC2C(CO)OC(O[C@H]3CC[C@@]4(C)C(=CC[C@H]5[C@@H]6C[C@@H]7O[C@]8(CC[C@@H](C)CN8)[C@@H](C)[C@@H]7[C@@]6(C)CC[C@@H]54)C3)C(O)C2O)C(O)C(O)C1O` (stereo partly drawn), the growth inhibition in assay [1] is -17.1%; in assay [2], -26.6%; in assay [3] it was -0.75%; in assay [4] it was 15.2%; in assay [5] it was 6.1%; in assay [6] it was 1.7%.
`CC(=O)Oc1ccc(C2(c3ccc(OC(C)=O)cc3)C(=O)Nc3ccccc32)cc1`: the growth inhibition was -11.2% in assay [1]; -16.3% in assay [2]; -5.85% in assay [3]; -0.65% in assay [4]; 20.8% in assay [5]; -4.65% in assay [6].
